Results on 4 molecules are retold here after PubChem BioAssay AID2283097 (EPA ToxCast).

SMILES strings stand for the structures. Records with an inconclusive call do not appear. Activity calls are given as the source filed them. Rule for the calls: active = hit-call score of the fitted dose curve at least 0.9, where 1 is the maximum; inconclusive = response in the unintended direction; inactive = score below 0.9.

Broadly, the AC50 is the midpoint of the concentration-response curve, whichever way the signal moves.

The assay deals with human CYP1B1, CYP1B1 (gene 1545) (UniProt Q16678). As to the kind of experiment: NVS_ADME_hCYP1B1: NovaScreen (NVS) CYP450-related Enzyme Activity (ADME) Assay for human CYP1B1. The protocol: NVS_ADME_hCYP1B1 is a biochemical, single-readout assay that uses extracted gene-proteins in a cell-free assay. Measurements were taken 1 hour after chemical dosing in a 96-well plate.NVS_ADME_hCYP1B1 is one of one assay component(s) measured or calculated from the NVS_ADME_hCYP1B1 assay. It is designed to make measurements of enzyme activity, a form of enzyme reporter, as detected with fluorescence intensity signals by Fluorescence technology.Data from the assay component NVS_ADME_hCYP1B1 was analyzed into 1 assay endpoint. This assay endpoint, NVS_ADME_hCYP1B1, was analyzed in the positive analysis fitting direction relative to Acetonitrile as the negative control and baseline of activity. Using a type of enzyme reporter, loss-of-signal activity can be used to understand changes in the enzymatic activity as they relate to the gene CYP1B1. Furthermore, this assay endpoint can be referred to as a primary readout, because this assay has produced multiple assay endpoints where this one serves a enzymatic activity function. To generalize the intended target to other relatable targets, this assay endpoint is annotated to the cyp intended target family, where the subfamily is xenobiotic metabolism.
human CYP1B1, CYP1B1 (gene 1545), sequence (Q16678 whole entry, looked up): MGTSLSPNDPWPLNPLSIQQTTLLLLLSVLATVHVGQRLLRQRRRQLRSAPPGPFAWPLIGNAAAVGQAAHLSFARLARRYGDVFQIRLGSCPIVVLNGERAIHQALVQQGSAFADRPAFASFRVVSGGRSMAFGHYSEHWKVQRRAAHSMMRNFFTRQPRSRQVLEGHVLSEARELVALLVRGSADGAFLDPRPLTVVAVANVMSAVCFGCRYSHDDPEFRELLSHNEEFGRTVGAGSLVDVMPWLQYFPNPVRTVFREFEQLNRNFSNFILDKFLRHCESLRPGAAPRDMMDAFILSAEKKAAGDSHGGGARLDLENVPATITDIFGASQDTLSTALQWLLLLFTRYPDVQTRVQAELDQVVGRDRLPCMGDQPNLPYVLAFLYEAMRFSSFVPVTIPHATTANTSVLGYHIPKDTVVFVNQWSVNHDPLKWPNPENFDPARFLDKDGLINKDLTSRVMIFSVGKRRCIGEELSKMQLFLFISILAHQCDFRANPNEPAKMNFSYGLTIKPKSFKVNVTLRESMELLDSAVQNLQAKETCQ
Binding assays used specific radioligands (tritiated, iodinated) with non-radioactive competitive displacement ligands in agonist or antagonist protocols (as indicated) and various reference compounds and inhibitors to titrate specific binding to receptors and transporters. Most enzyme assays (CYPs, kinases, phosphatases, proteases, HDACs) used recombinant protein and specific substrates (fluorescence mostly, some colorimetric and radioactive) and inhibitors, followed by a biochemical separation of substrate and product. All assays for the biochemical HTS were initially run in duplicate at a single concentration (10 uM for CYP450 assays and 25 uM for all others). Assay-chemical combinations meeting a pre-defined threshold (e.g., 30% inhibition and other criteria defined below) were then run in singleton concentration-response format with maximum concentration of 20 uM for CYPs and 50 uM for all others. Each assay was run with positive and negative controls, and concurrent controls on every plate. The follow-up (secondary) screen tested active chemical-pairs in concentration series, as well as a few additional assays not tested in the primary screen, some selected negative inactives, and several cases re-run in the concentration series for confirmatory purposes.
On to `COP(=S)(OC)SCn1nnc2ccccc2c1=O`, for which the AC50 is 498 nM (active).

On to `Cc1ccc(-c2c(Cl)nc(C#N)n2S(=O)(=O)N(C)C)cc1`, for which the outcome was inactive. Take `CCCN(CCOc1c(Cl)cc(Cl)cc1Cl)C(=O)n1ccnc1`: the outcome was inactive. On to `Cc1ccn2nc(S(=O)(=O)Nc3c(F)cccc3F)nc2n1`, for which the call was inactive.
